# Data from ChEMBL document CHEMBL1961873, “Compounds: GSK PKIS; Assays: Nanosyn kinase panel” (2012).
# Biological target: Cyclin-dependent kinase 2 (Homo sapiens) (UniProt P24941)
# Conditions: at 0.1 µM
row,Structure (SMILES),inhibition [%]
1,CCCN(CCS(C)(=O)=O)Cc1ccc(-c2ccc3ncnc(Nc4ccc(OCc5cccc(F)c5)c(Cl)c4)c3c2)o1,0.78
2,CCn1c(-c2nonc2N)nc2c(C#CC(C)(C)O)ncc(OC3CCNCC3)c21,3.56
3,CCn1c(-c2nonc2N)nc2c(C#CC(C)(C)O)nc(OC[C@H](N)c3ccccc3)cc21,3.52
4,CC(=O)Nc1cccc(C#Cc2cncnc2Nc2ccc(OCc3cccc(F)c3)c(Cl)c2)c1,0.72
5,Cc1ccc(O)cc1Nc1ccnc2cc(-c3ccccn3)ccc12,0.84
6,CCn1c(-c2nonc2N)nc2cnc(Oc3cccc(NC(=O)c4ccc(N(C)C)cc4)c3)cc21,1.74
7,NC(=O)c1sc(-n2cnc3ccc(C(F)(F)F)cc32)cc1OCc1ccccc1Br,1.25
8,CCc1nn2ncccc2c1-c1ccnc(NC2CC2)n1,3.24
9,N#Cc1c(NC(=O)CN2CCOCC2)sc2c1CCCC2,3.4
10,CN(C)CCOc1ccc(-c2nc(-c3ccncc3)c(-c3ccc4c(c3)CC/C4=N\O)[nH]2)cc1,1.86
11,CCOc1ccc2c(-c3ccnc(Nc4cccc(C(F)(F)F)c4)n3)cnn2n1,1.78
12,COc1cccc(-c2c[nH]c3c(N/N=C/c4ccncc4)ncnc23)c1,30.4
13,c1cc(-c2cnn3nc(N4CCOCC4)ccc23)nc(NC2CC2)n1,6.45
14,CNC(=O)c1cncc(/C=C/c2ccccc2Cl)c1,0.6
15,c1ccc(-c2nc3n(c2-c2ccc4c(c2)OCO4)CCC3)nc1,1.58
16,Fc1cccc(COc2ccc(Nc3ncnc4sc(-c5ccco5)cc34)cc2Cl)c1,2.79
17,CC(C)(CO)CNC(=O)c1ccc2c(c1)/C(=N/Nc1ccc(S(N)(=O)=O)cc1)C(=O)N2,87.3

row,Structure (SMILES),inhibition [%]
1,COc1ccc(-c2cc(-c3c[nH]nc3-c3ccccn3)ccn2)cc1,1.84
2,CC(=O)NCc1cccc(C#Cc2cncnc2Nc2ccc(OCc3cccc(F)c3)c(Cl)c2)c1,1.01
3,COc1ccc(CNC(=O)c2ccc(-c3cc(-c4nnc(C)o4)ccc3C)cc2)cc1,-2.09
4,O=S(=O)(CCNCc1ccc(-c2ccc3ncnc(Nc4ccc(OCc5cccc(F)c5)c(Cl)c4)c3c2)o1)c1ccccc1,2.32
5,Nc1nc(-c2cccc(Cl)c2)c(-c2ccc3ncccc3n2)s1,1.23
6,CS(=O)(=O)CCNCc1ccc(-c2ccc3ncnc(Nc4ccc(OCc5ccccc5)c(C(F)(F)F)c4)c3c2)o1,6.22
7,CCN(CC)S(=O)(=O)c1ccc(OC)c(Nc2ncc(-c3ccccc3)o2)c1,2.02
8,CS(=O)(=O)CCNCc1coc(-c2ccc3ncnc(Nc4ccc(OCc5ccccc5)cc4)c3c2)c1,2.91
9,CCN1CCC(CC(=O)Nc2n[nH]c3nnc(-c4cccc(F)c4F)cc23)CC1,2.71
10,CN1CCC(n2cnc(-c3ccc(F)cc3)c2-c2ccnc(Nc3ccccc3)n2)CC1,0.89
11,CCNC(=O)O[C@H]1CN[C@H](C#Cc2cc3ncnc(Nc4ccc(OCc5cccc(F)c5)c(Cl)c4)c3s2)C1,2.63
12,Clc1ccc(-c2nn3ncccc3c2-c2ccnc(Nc3ccccc3)n2)cc1,1.43
13,Cc1cccc2c1NC(=O)/C2=N\Nc1ccc(S(N)(=O)=O)cc1,1.45
14,COc1cc(/C=N/Nc2ncnc3[nH]ncc23)ccc1O,3.26
15,COc1cccc(-n2ncc3c(N/N=C/c4ccc(F)cc4)ncnc32)c1,10.1
16,COc1cc(N2CCN(C(C)C)CC2)ccc1Nc1nc(Nc2ccc(F)cc2C(N)=O)c2cc[nH]c2n1,2.71

# Biological target: Cyclin-dependent kinase 2 (Homo sapiens) (UniProt P24941)
# Conditions: at 1 µM
row,Structure (SMILES),inhibition [%]
1,CCCN(CCS(C)(=O)=O)Cc1ccc(-c2ccc3ncnc(Nc4ccc(OCc5cccc(F)c5)c(Cl)c4)c3c2)o1,-1.6
2,CCn1c(-c2nonc2N)nc2c(C#CC(C)(C)O)ncc(OC3CCNCC3)c21,1.76
3,CCn1c(-c2nonc2N)nc2c(C#CC(C)(C)O)nc(OC[C@H](N)c3ccccc3)cc21,4.36
4,CC(=O)Nc1cccc(C#Cc2cncnc2Nc2ccc(OCc3cccc(F)c3)c(Cl)c2)c1,1.81
5,Cc1ccc(O)cc1Nc1ccnc2cc(-c3ccccn3)ccc12,6.62
6,CCn1c(-c2nonc2N)nc2cnc(Oc3cccc(NC(=O)c4ccc(N(C)C)cc4)c3)cc21,8.52
7,NC(=O)c1sc(-n2cnc3ccc(C(F)(F)F)cc32)cc1OCc1ccccc1Br,1.52
8,CCc1nn2ncccc2c1-c1ccnc(NC2CC2)n1,10.4
9,N#Cc1c(NC(=O)CN2CCOCC2)sc2c1CCCC2,4.28
10,CN(C)CCOc1ccc(-c2nc(-c3ccncc3)c(-c3ccc4c(c3)CC/C4=N\O)[nH]2)cc1,11.1
11,CCOc1ccc2c(-c3ccnc(Nc4cccc(C(F)(F)F)c4)n3)cnn2n1,8.89
12,COc1cccc(-c2c[nH]c3c(N/N=C/c4ccncc4)ncnc23)c1,73.7
13,c1cc(-c2cnn3nc(N4CCOCC4)ccc23)nc(NC2CC2)n1,50.7
14,CNC(=O)c1cncc(/C=C/c2ccccc2Cl)c1,-0.73
15,c1ccc(-c2nc3n(c2-c2ccc4c(c2)OCO4)CCC3)nc1,-5.6
16,Fc1cccc(COc2ccc(Nc3ncnc4sc(-c5ccco5)cc34)cc2Cl)c1,2.68
17,CC(C)(CO)CNC(=O)c1ccc2c(c1)/C(=N/Nc1ccc(S(N)(=O)=O)cc1)C(=O)N2,93.6

row,Structure (SMILES),inhibition [%]
1,COc1ccc(-c2cc(-c3c[nH]nc3-c3ccccn3)ccn2)cc1,7.74
2,CC(=O)NCc1cccc(C#Cc2cncnc2Nc2ccc(OCc3cccc(F)c3)c(Cl)c2)c1,-3.16
3,COc1ccc(CNC(=O)c2ccc(-c3cc(-c4nnc(C)o4)ccc3C)cc2)cc1,-1.7
4,O=S(=O)(CCNCc1ccc(-c2ccc3ncnc(Nc4ccc(OCc5cccc(F)c5)c(Cl)c4)c3c2)o1)c1ccccc1,2.63
5,Nc1nc(-c2cccc(Cl)c2)c(-c2ccc3ncccc3n2)s1,0.95
6,CS(=O)(=O)CCNCc1ccc(-c2ccc3ncnc(Nc4ccc(OCc5ccccc5)c(C(F)(F)F)c4)c3c2)o1,8.37
7,CCN(CC)S(=O)(=O)c1ccc(OC)c(Nc2ncc(-c3ccccc3)o2)c1,5.22
8,CS(=O)(=O)CCNCc1coc(-c2ccc3ncnc(Nc4ccc(OCc5ccccc5)cc4)c3c2)c1,2.02
9,CCN1CCC(CC(=O)Nc2n[nH]c3nnc(-c4cccc(F)c4F)cc23)CC1,13.8
10,CN1CCC(n2cnc(-c3ccc(F)cc3)c2-c2ccnc(Nc3ccccc3)n2)CC1,-0.3
11,CCNC(=O)O[C@H]1CN[C@H](C#Cc2cc3ncnc(Nc4ccc(OCc5cccc(F)c5)c(Cl)c4)c3s2)C1,-0.72
12,Clc1ccc(-c2nn3ncccc3c2-c2ccnc(Nc3ccccc3)n2)cc1,3.91
13,Cc1cccc2c1NC(=O)/C2=N\Nc1ccc(S(N)(=O)=O)cc1,3.8
14,COc1cc(/C=N/Nc2ncnc3[nH]ncc23)ccc1O,28.3
15,COc1cccc(-n2ncc3c(N/N=C/c4ccc(F)cc4)ncnc32)c1,48.5
16,COc1cc(N2CCN(C(C)C)CC2)ccc1Nc1nc(Nc2ccc(F)cc2C(N)=O)c2cc[nH]c2n1,0.03
